Active and inactive are the calls of the source.
Legend:
[1] = small molecules captured by biotinylated probe aFSTL3 – biochemical, small-molecule microarray, fluorescence 635/667, stem cell growth factor project, primary screen (AID 1064); conditions: higher = more signal;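 also: measures binding of the biotinylated anti-FSTL3 antibody to printed compounds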
[2] = binders from COS7 lysate, DM2A8 probe, primary screen, torsin A project, cell lysate, small-molecule microarray, fluorescence 635/667 (AID 1065); conditions: higher = more signal, COS7 lysate expressing mutant human TOR1A
[3] = small molecules captured by biotinylated probe aFGF2 – biochemical, small-molecule microarray, fluorescence 635/667, stem cell growth factor project, primary screen (AID 1067); conditions: higher = more signal;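 also: measures binding of biotinylated aFGF2 protein to printed compounds on slides; z-score merges feature fluorescence and signal-to-noise across triplicate slides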
[4] = small molecules captured by biotinylated probe aFGF10 – biochemical, small-molecule microarray, fluorescence 635/667, stem cell growth factor project, primary screen (AID 1071); conditions: higher = more signal;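 also: score merges 667 nm spot intensity and signal to noise from triplicate slides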
[5] = molecular target: Neurogenic locus notch homolog protein 2 (Homo sapiens) (UniProt Q04721); assay: small molecules binding Notch2 protein – biochemical, small-molecule microarray, 635 nm fluorescence, stem cell growth factors, primary screen (AID 1073); conditions: higher = more signal
Chain of Neurogenic locus notch homolog protein 2 (Homo sapiens) (Q04721 whole entry, looked up, canonical isoform): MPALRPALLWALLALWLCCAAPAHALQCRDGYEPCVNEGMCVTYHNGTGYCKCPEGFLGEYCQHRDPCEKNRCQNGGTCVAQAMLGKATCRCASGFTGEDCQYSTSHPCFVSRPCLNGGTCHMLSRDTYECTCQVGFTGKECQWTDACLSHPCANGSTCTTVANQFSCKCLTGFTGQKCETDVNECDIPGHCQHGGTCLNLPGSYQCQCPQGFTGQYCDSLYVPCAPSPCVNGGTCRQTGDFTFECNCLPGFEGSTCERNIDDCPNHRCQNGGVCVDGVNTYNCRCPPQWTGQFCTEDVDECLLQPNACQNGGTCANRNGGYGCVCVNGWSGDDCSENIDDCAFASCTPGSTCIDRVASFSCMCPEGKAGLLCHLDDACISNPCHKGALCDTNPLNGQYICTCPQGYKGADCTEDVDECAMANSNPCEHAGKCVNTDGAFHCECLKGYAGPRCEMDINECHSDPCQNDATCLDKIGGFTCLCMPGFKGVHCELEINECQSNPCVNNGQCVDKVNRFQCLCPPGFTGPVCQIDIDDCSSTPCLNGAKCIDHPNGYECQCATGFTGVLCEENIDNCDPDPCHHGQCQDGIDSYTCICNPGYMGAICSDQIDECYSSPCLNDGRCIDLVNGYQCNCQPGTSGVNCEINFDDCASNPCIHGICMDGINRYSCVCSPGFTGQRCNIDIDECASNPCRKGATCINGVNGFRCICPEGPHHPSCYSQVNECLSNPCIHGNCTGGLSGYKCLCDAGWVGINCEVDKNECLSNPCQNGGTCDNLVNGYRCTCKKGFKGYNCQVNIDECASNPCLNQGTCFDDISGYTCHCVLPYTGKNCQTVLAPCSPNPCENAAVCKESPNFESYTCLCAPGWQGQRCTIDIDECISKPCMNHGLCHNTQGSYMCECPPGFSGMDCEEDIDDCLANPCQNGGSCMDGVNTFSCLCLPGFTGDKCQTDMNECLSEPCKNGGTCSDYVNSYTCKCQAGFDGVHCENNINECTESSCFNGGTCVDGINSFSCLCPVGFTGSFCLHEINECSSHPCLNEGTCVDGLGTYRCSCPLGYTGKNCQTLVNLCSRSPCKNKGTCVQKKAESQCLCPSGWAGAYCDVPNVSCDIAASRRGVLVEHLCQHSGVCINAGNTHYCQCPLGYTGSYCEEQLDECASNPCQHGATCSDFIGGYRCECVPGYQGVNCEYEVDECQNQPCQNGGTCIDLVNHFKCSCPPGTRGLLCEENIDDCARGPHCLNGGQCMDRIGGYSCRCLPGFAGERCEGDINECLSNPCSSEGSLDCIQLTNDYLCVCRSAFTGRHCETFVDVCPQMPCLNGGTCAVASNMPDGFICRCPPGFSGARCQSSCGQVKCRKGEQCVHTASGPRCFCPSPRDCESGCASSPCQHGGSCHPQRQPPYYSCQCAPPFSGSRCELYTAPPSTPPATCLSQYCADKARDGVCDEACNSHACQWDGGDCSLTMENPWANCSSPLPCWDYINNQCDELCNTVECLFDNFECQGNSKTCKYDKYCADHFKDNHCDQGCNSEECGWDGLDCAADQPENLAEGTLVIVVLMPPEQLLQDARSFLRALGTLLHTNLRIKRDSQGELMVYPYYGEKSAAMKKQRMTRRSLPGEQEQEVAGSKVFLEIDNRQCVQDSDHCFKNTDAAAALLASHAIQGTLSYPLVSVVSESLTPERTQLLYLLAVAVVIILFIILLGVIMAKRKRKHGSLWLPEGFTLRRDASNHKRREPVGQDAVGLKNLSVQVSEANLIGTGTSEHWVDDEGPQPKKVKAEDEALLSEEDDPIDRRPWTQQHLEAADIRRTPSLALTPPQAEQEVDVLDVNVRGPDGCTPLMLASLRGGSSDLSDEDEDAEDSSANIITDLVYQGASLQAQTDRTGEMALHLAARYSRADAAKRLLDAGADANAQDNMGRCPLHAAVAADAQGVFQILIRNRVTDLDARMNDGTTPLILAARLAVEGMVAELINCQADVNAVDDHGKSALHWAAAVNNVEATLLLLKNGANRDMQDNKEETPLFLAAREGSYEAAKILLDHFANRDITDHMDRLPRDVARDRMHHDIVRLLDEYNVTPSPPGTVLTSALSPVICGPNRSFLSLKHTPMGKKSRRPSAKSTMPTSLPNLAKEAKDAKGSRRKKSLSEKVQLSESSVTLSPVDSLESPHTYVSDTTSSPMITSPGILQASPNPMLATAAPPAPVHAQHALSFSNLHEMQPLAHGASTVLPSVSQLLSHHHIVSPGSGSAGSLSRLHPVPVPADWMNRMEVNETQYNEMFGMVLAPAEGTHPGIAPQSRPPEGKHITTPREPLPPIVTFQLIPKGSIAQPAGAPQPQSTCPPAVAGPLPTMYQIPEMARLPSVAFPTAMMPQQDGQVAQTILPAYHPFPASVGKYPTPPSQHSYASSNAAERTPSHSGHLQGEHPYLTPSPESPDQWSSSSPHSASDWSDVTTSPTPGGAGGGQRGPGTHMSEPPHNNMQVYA

[6] = molecular target: Pro-neuregulin-1, membrane-bound isoform (Homo sapiens) (UniProt Q02297); assay: small molecules binding neuregulin-1 protein – biochemical, small-molecule microarray, fluorescence 635/667, psychiatric disease protein project, primary screen (AID 1075); conditions: NRG1 binding, 635 nm fluorescence, higher = more signal;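 also: score combines 667 nm spot fluorescence with signal to noise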
Chain of Pro-neuregulin-1, membrane-bound isoform (Homo sapiens) (Q02297 whole entry, looked up, the tested form may be a part, canonical isoform): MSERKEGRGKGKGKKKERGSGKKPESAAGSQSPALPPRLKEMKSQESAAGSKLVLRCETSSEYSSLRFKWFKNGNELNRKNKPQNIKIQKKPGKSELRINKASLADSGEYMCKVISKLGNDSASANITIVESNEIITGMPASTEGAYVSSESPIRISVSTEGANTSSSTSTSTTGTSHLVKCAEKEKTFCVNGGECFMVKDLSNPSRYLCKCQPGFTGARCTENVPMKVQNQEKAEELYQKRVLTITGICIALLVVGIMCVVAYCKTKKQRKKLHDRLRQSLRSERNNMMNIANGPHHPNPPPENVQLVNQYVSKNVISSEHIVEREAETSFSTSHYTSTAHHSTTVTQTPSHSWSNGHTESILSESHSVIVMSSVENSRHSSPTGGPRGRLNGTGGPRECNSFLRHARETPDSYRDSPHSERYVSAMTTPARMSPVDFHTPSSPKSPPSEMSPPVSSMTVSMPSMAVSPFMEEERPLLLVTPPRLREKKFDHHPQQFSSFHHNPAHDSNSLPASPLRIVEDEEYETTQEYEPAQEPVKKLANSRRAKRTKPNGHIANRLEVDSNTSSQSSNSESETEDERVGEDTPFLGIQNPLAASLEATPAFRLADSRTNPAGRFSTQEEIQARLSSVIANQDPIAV

[7] = test system: Neuregulin-1 EGF-like domain; assay: small molecules binding NRG1 EGF domain – biochemical, small-molecule microarray, 635 nm fluorescence, primary screen (AID 1081); conditions: higher = more signal;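 also: binding of the protein to compounds printed on small-molecule microarray slides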
[8] = FRG1 expression reporter modulators in myotubes – cell-based, C2C12 myotubes, firefly/Renilla luciferase, luminescence, FRG1 inhibition for FSHD, primary screen (AID 1084); conditions: FRG1 promoter luciferase, higher = more signal, called active from +8 up or from −8 down
[9] = small molecules captured by biotinylated probe aFST – biochemical, small-molecule microarray, fluorescence 635/667, stem cell growth factor project, primary screen (AID 1086); conditions: higher = more signal;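 also: score merges 667 nm fluorescence with signal-to-noise of each printed compound spot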
[10] = binders of probe aHhip on microarray, primary screen, stem cell growth factor project, biochemical, small-molecule microarray, fluorescence 635/667 (AID 1087); conditions: higher = more signal;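 also: score merges spot fluorescence at 667nm with spot signal to noise ratio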

| Structure (SMILES) | composite z-score [1] | composite z-score [2] | composite z-score [3] | composite z-score [4] | composite z-score [5] | composite z-score [6] | composite z-score [7] | z-score [8] | composite z-score [9] | composite z-score [10] |
| --- | --- | --- | --- | --- | --- | --- | --- | --- | --- | --- |
| O=C1O[C@H](c2ccccc2)[C@H](c2ccccc2)N2[C@H]1[C@@H](C(=O)N1CCCCCCC1)[C@]1(C(=O)Nc3ccc(C#CC4(O)CCCCCC4)cc31)[C@H]2c1ccccc1OCCO | 4 | 2.61 | 0.935 | 1.46 | 1.83 | 2.5 | 1.33 | -1.5 (inactive) | 3.82 | 1.9 |
| Cc1cccc([C@H]2C[C@H]3C(I)=C[C@@H]2C(=O)[C@]32CO2)c1 | 0.165 | 0.0974 | -0.128 | -0.152 | -0.714 | -0.507 | -0.38 | 2.56 (inactive) | -0.0256 | -0.236 |
| C=C(C(=O)CC[C@@H](OC(=O)c1ccccc1-c1ccccc1C(=O)O)c1ccccc1OCCO)C(C)C | -0.248 | 0.95 | -0.113 | 0.858 | 0.493 | 0.0729 | 0.838 | 0.16 (inactive) | 0.111 | 0.233 |
| Cc1ccc(F)cc1S(=O)(=O)N[C@@H]1CCN(Cc2cccc3[nH]ccc23)C1 | 1.05 | 0.871 | -0.0894 | 0.513 | 0.37 | 1.38 | 0.379 | -0.762 (inactive) | -0.0112 | -0.0994 |
| O=C1O[C@H](c2ccccc2)[C@H](c2ccccc2)N2[C@H]1[C@@H](C(=O)Nc1nc3ccccc3s1)[C@]1(C(=O)Nc3ccc(C#CC4=CCCCC4)cc31)[C@H]2c1ccc(O)cc1 | -0.384 | 0.255 | -0.0281 | 0.352 | 0.747 | 1.44 | 1.1 | -0.305 (inactive) | 0.845 | -0.0994 |
| CC(C)C(=C=CC[C@@H](O)c1cccc(OCCO)c1)C[C@@H](O)c1ccccn1 | -0.437 | -0.0934 | -0.147 | 0.815 | -0.553 | -0.253 | 0.125 | 1.35 (inactive) | -0.0246 | -0.137 |
| COC(=O)C(CC#Cc1ccc2c(c1)[C@]1(C(=O)N2)[C@H](c2ccc(O)cc2)N2[C@H](c3ccccc3)[C@H](c3ccccc3)OC(=O)[C@H]2[C@@H]1C(=O)N1CCCCCCC1)C(=O)OC | 3.08 | 0.716 | 0.61 | 0.156 | 1.08 | 1.19 | 1.19 | -0.546 (inactive) | 2.44 | 0.17 |
| COc1ccc([Si](C)(C)[C@@H]2[C@@H](CC(=O)N3Cc4ccccc4C[C@H]3CO)O[C@]3(C(=O)N(Cc4ccc(N5CCC5=O)cc4)c4ccccc43)[C@H]2C)cc1 | -0.406 | 0.351 | -0.12 | 0.163 | 0.291 | 0.636 | 0.866 | -1.63 (inactive) | 0.246 | -0.23 |
| CCCCC=C[C@@H](NC(=O)c1ccccc1)c1ccccc1 | 0.277 | 0.241 | 0.0011 | 0.356 | 1.21 | 0.868 | 1.02 | 1.03 (inactive) | 0.866 | -0.206 |
| COCCOC(=O)N1C(=O)[C@@]2(c3cc(C#Cc4ccc(OC)cc4)ccc31)[C@H](C(=O)NC[C@H](O)c1ccccc1)[C@H]1C(=O)O[C@H](c3ccccc3)[C@H](c3ccccc3)N1[C@@H]2c1ccc(OCCO)cc1 | -0.157 | 0.946 | -0.12 | 0.912 | 1.12 | 1.46 | 1.28 | 0.643 (inactive) | 0.41 | -0.0994 |
| COCCOC(=O)N1C(=O)[C@@]2(c3ccccc31)[C@H](c1ccc(OCCO)cc1)N1[C@H](c3ccccc3)[C@H](c3ccccc3)OC(=O)[C@H]1[C@@H]2C(=O)N1CCCCCCC1 | 4.01 | 2.82 | 1.05 | 1.52 | 1.86 | 3.07 | 1.54 | -3.1 (inactive) | 3.82 | 2.75 |
| Cc1ccc(S[C@]2(C(=O)NCc3ccccc3)CC(=O)N(Cc3cc(C(F)(F)F)cc(C(F)(F)F)c3)[C@@H]2c2ccc(CO)cc2I)cc1 | 0.436 | -0.3 | -0.0767 | -1.03 | -1.44 | 1.11 | 0.623 | -0.452 (inactive) | -0.292 | -0.132 |
| C[C@]1(C(=O)NCC(F)(F)F)c2ccccc2C(=O)N(Cc2ccccc2)[C@H]1c1ccc(CO)cc1 | 0.472 | -1.34 | -0.167 | -0.358 | -1.52 | 0.794 | 0.711 | -1.48 (inactive) | -0.0961 | -0.0003 |
| O=C(O)[C@@H]1C[C@@H]2C(=O)N3CCC[C@H]3C(=O)N2[C@@H]1c1cccc(OCCO)c1 | 3.06 | 2.45 | 0.588 | 0.648 | 1.7 | 2.68 | 1.49 | 1.39 (inactive) | 3.21 | 1.1 |
| CCOC(=O)C1=CC[C@@H](c2ccccc2)N(S(=O)(=O)c2ccc(C)cc2)[C@H]1c1cccc(OC)c1 | 0.154 | -0.133 | 0.0182 | 0.31 | 1.34 | 1.28 | 0.746 | -2.57 (inactive) | 0.648 | -0.0203 |
| CCCCCCCCCCC(O)C1C=CC2C(=O)N(c3ccccc3)C(=O)C2N1Nc1ccccc1F (stereo not given) | 0.51 | -0.165 | -0.0647 | 0.183 | -0.503 | 1.22 | 0.586 | 0.15 (inactive) | -0.08 | -0.185 |
| C=C(/C(=C/C[C@@H](OC(C)=O)c1ccc(CO)o1)c1cc(C(=O)OC)ccc1OC)C(C)C | -0.245 | -0.02 | -0.076 | 0.938 | 1.18 | 1.18 | 1.21 | -0.0698 (inactive) | -0.0417 | -0.0618 |
| CCOC(=O)C1=CCC(c2ccccc2)N(S(=O)(=O)c2ccc([N+](=O)[O-])cc2)C1 (stereo not given) | -0.239 | -0.181 | -0.112 | 0.154 | 1.17 | -0.0979 | 0.549 | -0.877 (inactive) | 0.06 | 0.0505 |
| CN1C=C(C(=O)OCCS(C)(=O)=O)C(C(=O)OCCS(C)(=O)=O)=CC(c2ccc(CO)cc2)=CC1c1cccs1 (stereo not given) | -0.0269 | -0.0376 | -0.0448 | 0.236 | -0.0588 | 1.47 | 1.03 | 2.55 (inactive) | 0.0216 | 0.0024 |
| CO[C@H]1O[C@H](CO)[C@@H](OC(=O)Nc2ccc(C#N)cc2)[C@@H]2OC(=O)[C@H](Cc3cccc(Br)c3)C/C=C/C[C@@H](Cc3cccc(Br)c3)C(=O)O[C@@H]12 | -0.381 | -0.0617 | -0.0181 | 0.503 | 0.626 | 0.514 | 0.3 | -0.362 (inactive) | 0.572 | 0.195 |
| Cc1ccc(N2C(=O)c3ccccc3[C@](C)(C(=O)NCc3ccccc3)[C@@H]2c2ccc(CO)cc2)nc1 | 0.625 | 0.0083 | 0.0898 | -0.369 | -0.378 | 0.64 | 0.635 | 0.101 (inactive) | 0.0665 | 1.07 |
| O=C1c2ccccc2[C@](Cc2ccccc2I)(C(=O)NC2CC2)[C@H](c2ccc(CO)cc2)N1Cc1ccccc1C(F)(F)F | -0.0446 | 0.338 | -0.0878 | 0.433 | -0.229 | 1.74 | 1.26 | -2.07 (inactive) | 0.11 | -0.0726 |
| O=C1OCCC/C=C\[C@H]2OC34C=CCN(c5ccc6ccccc6c5)C(=O)[C@H]3N(CCCO)C(=O)[C@@H]4C12 (stereo not given in full) | -0.0204 | 0.994 | -0.101 | -0.316 | -0.631 | 0.437 | 0.626 | 1.2 (inactive) | -0.72 | -0.12 |
| COC(=O)[C@@]1(Cc2ccc(F)cc2)[C@H]2c3cc(C(=O)N(C)C)n(Cc4c(CO)[nH]cc(C)c4=O)c3C[C@H]2CN1C(=O)c1ccccc1 | 0.535 | -0.199 | 0.142 | 1.16 | 1.42 | 2.1 | 1.15 | 1.09 (inactive) | 0.255 | -0.0237 |
| CC(C)CNC(=O)[C@@]1(c2ccc([N+](=O)[O-])cc2)CC(=O)N(C2CCCCC2)[C@@H]1c1ccc(CO)cc1 | 0.574 | 0.219 | 0.0353 | -0.0872 | 0.554 | 0.452 | 1.26 | -0.639 (inactive) | 0.859 | -0.132 |
| CCCC=C(CCC)[C@@H](NC(=O)CCc1ccccc1)c1ccc(C(F)(F)F)cc1 | 0.304 | 0.0979 | 0.0836 | 0.0199 | 1.53 | 1.51 | 0.969 | -0.129 (inactive) | 0.821 | 0.107 |
| CC(C)C[C@@H]1NC(=O)CNC(=O)[C@@]23C(=O)N[C@@H](Cc4ccccc4)C2[C@H](C)[C@@]2(C)O[C@H]2C3/C=C/C/C=C\CNC1=O (stereo not given in full) | -0.454 | 0.109 | -0.087 | 0.68 | 0.429 | 0.345 | 0.919 | 1.4 (inactive) | 0.0427 | -0.171 |
| C=CC[C@H](OC(=O)Nc1ccc(SC)cc1)c1ccc(OCCO)cc1 | 0.339 | 0.0366 | -0.107 | -0.85 | -1.2 | 0.958 | 1.07 | 8.37 (active) | -0.413 | -0.0994 |

Source: PubChem BioAssay
